Measurements: PubChem BioAssay (NCATS)
Inconclusive results are not listed. Where a call stands in place of a potency, no number is given. The source made the active and inactive calls. Calls follow the shape of the dose curve; as a rule, active = well fitted inhibition curve with a large enough effect; inconclusive = small, poorly fitted or top-dose-only effect; inactive = flat fitted curve, though single readings scatter.

Key:
Assay in all cases: qHTS profiling for inhibitors of Plasmodium falciparum proliferation (AID 504749); also: nearly all actives have a fitted effect of over 60% in size
Settings in all cases: P. falciparum in erythrocytes, SYBR Green DNA, 72 h; series mostly up to 28.7 µM
[1] = test system: CP247
In short: (§1)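 Infected RBCs, 0.3% parasitemia/2.5% Hct final; cpd 72 h, 37 C, 5% CO2; lysis buffer with saponin/triton/SYBR Green I, o/n RT dark; FI 485/535; norm. to artemisinin (0.29 uM) and DMSO.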

[2] = test system: CP250
In short: as §1

[3] = test system: CP252
In short: as §1

[4] = test system: CP256
In short: as §1

[5] = test system: CP260
In short: as §1

[6] = test system: CP262
In short: as §1

[7] = test system: CP265
In short: as §1

[8] = test system: CP266
In short: as §1

[9] = test system: CP268
In short: as §1

[10] = test system: CP269
In short: as §1

[11] = test system: CP286
In short: as §1

[12] = test system: CP291
In short: as §1

[13] = test system: CP297
In short: as §1

[14] = test system: CP305
In short: as §1

[15] = test system: CP315
In short: as §1

[16] = test system: CP325
In short: as §1

[17] = test system: CP329
In short: as §1

[18] = test system: CP335
In short: as §1

[19] = test system: DFO2036
In short: as §1

[20] = test system: DIV14
In short: as §1
Potency is read from the fitted curve at half-maximal effect.

SMILES | Potency [1] | Potency [2] | outcome [3] | outcome [4] | Potency [5] | outcome [6] | Potency [7] | outcome [8] | Potency [9] | outcome [10] | Potency [11] | outcome [12] | outcome [13] | Potency [14] | outcome [15] | outcome [16] | outcome [17] | Potency [18] | Potency [19] | Potency [20]
CC(C)(C)C(=O)OCOC(=O)[C@@H]1N2C(=O)[C@@H](NC(=O)[C@H](N)c3ccccc3)[C@H]2SC1(C)C | inactive | inactive | inactive | inactive | inactive | inactive | inactive | inactive | inactive | inactive | inactive | inactive | inactive | inactive | inactive | inactive | inactive | inactive | inactive | inactive
CC(=O)Nc1cccc(O)c1 | inactive | inactive | inactive | inactive | inactive | inactive | inactive | inactive | inactive | inactive | inactive | inactive | inactive | inactive | inactive | inactive | inactive | inactive | inactive | inactive
CN1CCN(C(=O)C2CCCCC2)CC1 | inactive | inactive | inactive | inactive | inactive | inactive | inactive | inactive | inactive | inactive | inactive | inactive | inactive | inactive | inactive | inactive | inactive | inactive | inactive | inactive
COc1ccc(NS(=O)(=O)c2ccc(N)cc2)nn1 | inactive | inactive | inactive | inactive | inactive | inactive | inactive | inactive | inactive | inactive | inactive | inactive | inactive | inactive | inactive | inactive | inactive | inactive | inactive | inactive
O[C@@H]1CO[C@H]2[C@@H]1OC[C@@H]2O | inactive | inactive | inactive | inactive | inactive | inactive | inactive | inactive | inactive | inactive | inactive | inactive | inactive | inactive | inactive | inactive | inactive | inactive | inactive | inactive
C[C@@H](N)C(=O)O | inactive | inactive | inactive | inactive | inactive | inactive | inactive | inactive | inactive | inactive | inactive | inactive | inactive | inactive | inactive | inactive | inactive | inactive | inactive | inactive
O=C(O)c1cc(=O)c2ccccc2o1 | inactive | inactive | inactive | inactive | inactive | inactive | inactive | inactive | inactive | inactive | inactive | inactive | inactive | inactive | inactive | inactive | inactive | inactive | inactive | inactive
Cc1ccc(S(=O)(=O)NC(=O)NC2CCCCCCC2)cc1 | inactive | inactive | inactive | inactive | inactive | inactive | inactive | inactive | inactive | inactive | inactive | inactive | inactive | inactive | inactive | inactive | inactive | inactive | inactive | inactive
O=c1[nH]cnc2nc[nH]c12 | inactive | inactive | inactive | inactive | inactive | inactive | inactive | inactive | inactive | inactive | inactive | inactive | inactive | inactive | inactive | inactive | inactive | inactive | inactive | inactive
CC(CSC(=O)c1ccccc1)C(=O)N1C[C@@H](Sc2ccccc2)C[C@H]1C(=O)O (some centres not stated) | inactive | inactive | inactive | inactive | inactive | inactive | inactive | inactive | inactive | inactive | inactive | inactive | inactive | inactive | inactive | inactive | inactive | inactive | inactive | inactive
OC[C@@H](O)[C@@H](O)[C@H](O)[C@H](O)CO | inactive | inactive | inactive | inactive | inactive | inactive | inactive | inactive | inactive | inactive | inactive | inactive | inactive | inactive | inactive | inactive | inactive | – | inactive | inactive
CCCNC(C)(C)COC(=O)c1ccccc1 | inactive | inactive | inactive | inactive | inactive | inactive | inactive | inactive | inactive | inactive | inactive | inactive | inactive | inactive | inactive | inactive | inactive | – | inactive | inactive
O=C(NCN1CCOCC1)c1cnccn1 | inactive | inactive | inactive | inactive | inactive | inactive | inactive | inactive | inactive | inactive | inactive | inactive | inactive | inactive | inactive | inactive | inactive | inactive | inactive | inactive
O=C(O)c1ccc(OCCCOc2ccc(C(=O)O)cc2)cc1 | inactive | inactive | inactive | inactive | inactive | inactive | inactive | inactive | inactive | inactive | inactive | inactive | inactive | inactive | inactive | inactive | inactive | inactive | inactive | inactive
OCC(O)CS (configuration not stated) | inactive | inactive | inactive | inactive | inactive | inactive | inactive | inactive | inactive | inactive | inactive | inactive | inactive | inactive | inactive | inactive | inactive | inactive | inactive | inactive
Cc1ccccc1N=Nc1ccc(N=Nc2c(O)ccc3ccccc23)c(C)c1 | inactive | inactive | inactive | inactive | inactive | inactive | inactive | inactive | inactive | inactive | inactive | inactive | inactive | inactive | inactive | inactive | inactive | inactive | inactive | inactive
CC(=O)Nc1ccc(OCCOCCOc2ccc(NC(C)=O)cc2)cc1 | – | inactive | inactive | inactive | inactive | inactive | inactive | inactive | inactive | inactive | inactive | inactive | inactive | inactive | inactive | inactive | inactive | inactive | inactive | inactive

SMILES | Potency [1] | Potency [2] | outcome [3] | outcome [4] | Potency [5] | outcome [6] | Potency [7] | outcome [8] | Potency [9] | outcome [10] | Potency [11] | outcome [12] | outcome [13] | Potency [14] | outcome [15] | outcome [16] | outcome [17] | Potency [18] | Potency [19] | Potency [20]
Nc1c2c(nc3c1CCC3)CCCC2 | – | – | – | – | – | – | – | – | – | – | 11.2 µM (active) | – | – | 15.1 µM (active) | – | – | – | – | – | 13.5 µM (active)
O=C(O)CCCc1ccccc1 | inactive | inactive | inactive | inactive | – | inactive | inactive | – | inactive | inactive | inactive | inactive | inactive | inactive | inactive | inactive | inactive | inactive | inactive | inactive
Cc1cc(OI)c(C(C)C)cc1-c1cc(C(C)C)c(OI)cc1C | – | inactive | – | inactive | – | inactive | – | inactive | – | – | inactive | – | – | inactive | inactive | – | inactive | – | inactive | 10.7 µM (active)
O=c1[nH]c(=O)c2ccccc2o1 | – | inactive | inactive | inactive | inactive | inactive | inactive | inactive | inactive | inactive | inactive | inactive | inactive | inactive | inactive | inactive | inactive | inactive | inactive | inactive
Cc1cc(C)c(NC(=O)CN(CC(=O)O)CC(=O)O)c(C)c1Br | – | – | – | – | inactive | inactive | – | inactive | inactive | inactive | inactive | inactive | inactive | inactive | inactive | inactive | inactive | inactive | – | inactive
CC(=O)N(CC(O)CO)c1c(I)c(C(=O)NCC(O)CO)c(I)c(C(=O)NCC(O)CO)c1I (configuration not stated) | inactive | inactive | inactive | inactive | – | inactive | – | inactive | inactive | inactive | inactive | inactive | inactive | inactive | inactive | inactive | inactive | – | inactive | –
CN1C[C@@H]2C[C@H]1CN2c1cc2c(cc1F)c(=O)c(C(=O)O)cn2C1CC1 | inactive | inactive | – | – | – | – | – | – | – | – | – | – | – | – | – | – | – | 1.2 µM (active) | – | –
Cc1[nH]c(C)c(Cl)c(=O)c1Cl | inactive | – | inactive | – | 8.91 µM (active) | – | inactive | inactive | inactive | inactive | – | inactive | inactive | inactive | inactive | inactive | – | – | inactive | inactive
O=C(O)c1ccccc1C(=O)Nc1ccc(S(=O)(=O)Nc2nccs2)cc1 | inactive | inactive | inactive | inactive | – | inactive | inactive | inactive | inactive | inactive | inactive | inactive | – | inactive | inactive | inactive | inactive | inactive | inactive | inactive
Cc1c(N(C)C)c(=O)n(-c2ccccc2)n1C | inactive | inactive | inactive | inactive | – | inactive | inactive | inactive | inactive | inactive | inactive | – | inactive | inactive | inactive | inactive | inactive | inactive | inactive | inactive
CC(=O)OC[C@H]1O[C@@](COC(C)=O)(O[C@H]2O[C@H](COC(C)=O)[C@@H](OC(C)=O)[C@H](OC(C)=O)[C@H]2OC(C)=O)[C@@H](OC(C)=O)[C@@H]1OC(C)=O | – | – | – | – | inactive | inactive | inactive | inactive | inactive | inactive | inactive | inactive | inactive | inactive | inactive | inactive | – | inactive | – | inactive
NC(=O)c1ccc([N+](=O)[O-])cc1Cl | inactive | inactive | inactive | inactive | – | inactive | – | inactive | inactive | inactive | inactive | inactive | inactive | inactive | inactive | inactive | inactive | – | inactive | –
CC(C)c1cc2c(cc1S(=O)(=O)O)[C@@]1(C)CCC[C@@](C)(C(=O)O)[C@@H]1CC2 | – | inactive | inactive | inactive | inactive | inactive | inactive | inactive | inactive | – | inactive | inactive | inactive | inactive | inactive | inactive | inactive | inactive | inactive | inactive
Cc1cc(NC(=O)C2=C(O)c3ccccc3S(=O)(=O)N2C)no1 | – | inactive | inactive | inactive | inactive | inactive | inactive | inactive | inactive | inactive | inactive | inactive | inactive | inactive | inactive | inactive | inactive | inactive | inactive | inactive
COc1cc(C(=O)NCCCCCC(=O)O)cc(OC)c1OC | inactive | inactive | inactive | inactive | – | inactive | inactive | inactive | inactive | inactive | inactive | inactive | inactive | inactive | inactive | inactive | inactive | inactive | inactive | inactive
CC[N+](C)(CC)CCOC(=O)C1c2ccccc2Oc2ccccc21 | inactive | – | inactive | – | – | inactive | inactive | inactive | inactive | inactive | inactive | inactive | inactive | inactive | inactive | inactive | inactive | inactive | inactive | –
